According to PubChem BioAssay:
Activity calls are given as the source filed them.

Columns and labels:
[1] = tested on: Human papillomavirus type 1a protein E7 (residues 44-93); assay: HPV1a E7 fragment binders on microarrays, primary screen, biochemical, small-molecule microarray, residues 44-93, 635 nm fluorescence (AID 1108); details: small-molecule microarray binding, fluorescence 635 nm; higher = more signal;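 note: E7 fragment applied at 1 µg/mL in TBST for 1 h at 4 C; score combines spot fluorescence with its signal to noise ratio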
[2] = modulators of HCV replicon luciferase signal, primary screen, HCV replication inhibitor project, Huh7 cells, luciferase reporter (AID 1109); details: 48 h, higher = more signal;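 note: huh7 hepatoma cells harbouring a luciferase neomycin HCV replicon reporter; luciferase luminescence as measure of HCV replicon replication; test concentration not given here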
[3] = molecular target: Left-right determination factor 2 (Homo sapiens) (UniProt O00292); assay: LEFTY2 binders on small-molecule microarrays, primary screen, biochemical, small-molecule microarray, 635 nm fluorescence scan (AID 1110); details: LEFTY2 binding, higher = more signal
Left-right determination factor 2 (Homo sapiens), sequence (O00292 whole entry, looked up): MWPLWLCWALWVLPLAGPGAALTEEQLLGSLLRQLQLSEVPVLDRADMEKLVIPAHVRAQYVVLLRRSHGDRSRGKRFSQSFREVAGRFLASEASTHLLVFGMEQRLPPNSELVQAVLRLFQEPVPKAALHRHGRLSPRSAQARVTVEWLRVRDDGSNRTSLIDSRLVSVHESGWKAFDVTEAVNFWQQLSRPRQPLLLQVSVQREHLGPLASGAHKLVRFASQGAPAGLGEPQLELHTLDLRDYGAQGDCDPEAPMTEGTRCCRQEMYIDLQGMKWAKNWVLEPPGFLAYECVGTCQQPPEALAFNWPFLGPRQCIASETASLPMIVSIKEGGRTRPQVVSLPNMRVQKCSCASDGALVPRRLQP

[4] = molecular target: Calmodulin-1 (Homo sapiens) (UniProt P0DP23); assay: CALM1 binders on microarrays, EGTA buffer, profiling panel, biochemical, small-molecule microarray, Cy5-labelled CALM1 (AID 1111); details: Cy5-CALM1 binding fluorescence, higher = more signal;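 note: labelled calmodulin applied in Tris saline Tween buffer holding calcium plus EGTA and DTT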
[5] = molecular target: Calmodulin-1 (Homo sapiens) (UniProt P0DP23); assay: calcium-bound CALM1 binders on microarrays, profiling panel, artefact control for SMM control-protein annotation, biochemical, small-molecule microarray, Cy5-labelled CALM1, plus calcium (AID 1112); details: Cy5-CALM1 binding fluorescence, higher = more signal;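 note: score merges spot fluorescence with signal to noise from triplicate slides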
[6] = small-molecule microarray binders of probe aWnt5a, primary screen, biochemical, biotinylated probe, 635/667 nm fluorescence (AID 1113); details: higher = more signal;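 note: score merges 667 nm fluorescence intensity with signal-to-noise per printed feature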
[7] = small-molecule microarray binders of probe aShh, primary screen, biochemical, biotinylated probe, 635/667 nm fluorescence (AID 1114); details: higher = more signal;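 note: probe is biotin-labelled aShh protein from a stem cell growth factor screen; measures binding of labelled protein to compounds printed on the slide; score merges feature fluorescence at 667 nm with signal-to-noise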
[8] = small-molecule microarray binders of probe aNog, primary screen, biochemical, biotinylated probe, 635/667 nm fluorescence (AID 1115); details: higher = more signal;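 note: probe is biotinylated aNog protein used at 0.15 µg/mL for 1 h at 4 C; z-score combines 667 nm fluorescence of each spot with its signal to noise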
[9] = molecular target: Torsin-1A-interacting protein 1 (Homo sapiens) (UniProt Q5JTV8); assay: LAP1 binders from COS7 cell lysate, primary screen, small-molecule microarray, 635/667 nm fluorescence (AID 1116); details: COS7-hLAP1 lysate binding, 635 nm fluorescence, higher = more signal
Torsin-1A-interacting protein 1 (Homo sapiens), sequence (Q5JTV8 whole entry, looked up): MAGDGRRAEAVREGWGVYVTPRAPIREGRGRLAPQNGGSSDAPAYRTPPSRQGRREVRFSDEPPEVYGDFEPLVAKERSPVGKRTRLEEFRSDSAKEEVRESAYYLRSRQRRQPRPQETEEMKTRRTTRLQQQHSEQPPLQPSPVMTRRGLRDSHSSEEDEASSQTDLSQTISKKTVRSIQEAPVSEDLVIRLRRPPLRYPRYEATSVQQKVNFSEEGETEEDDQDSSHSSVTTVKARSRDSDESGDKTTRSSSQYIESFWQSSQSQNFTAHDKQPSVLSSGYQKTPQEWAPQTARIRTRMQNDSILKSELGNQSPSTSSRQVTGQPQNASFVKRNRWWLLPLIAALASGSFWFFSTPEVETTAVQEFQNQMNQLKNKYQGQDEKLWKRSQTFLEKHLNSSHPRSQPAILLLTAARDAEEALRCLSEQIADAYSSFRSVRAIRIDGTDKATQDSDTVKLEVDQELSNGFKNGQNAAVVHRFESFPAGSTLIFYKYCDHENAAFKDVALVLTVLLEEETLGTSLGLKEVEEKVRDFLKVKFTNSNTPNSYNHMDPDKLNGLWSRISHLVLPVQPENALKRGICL

[10] = molecular target: Alpha-bungarotoxin (Bungarus multicinctus) (UniProt P60615); assay: alpha-bungarotoxin binders on microarray, profiling panel, artefact control for SMM control protein annotation, biochemical, small-molecule microarray, Alexa647 label, 635/667 nm fluorescence (AID 1117); details: alpha-BTX-A647 binding fluorescence, higher = more signal
Alpha-bungarotoxin (Bungarus multicinctus), sequence (P60615 whole entry, looked up): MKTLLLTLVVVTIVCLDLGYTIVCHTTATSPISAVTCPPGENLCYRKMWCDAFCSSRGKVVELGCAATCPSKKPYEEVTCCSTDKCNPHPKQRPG

Albumin (Bos taurus) = Albumin (Bos taurus) (UniProt P02769); assay: bovine serum albumin binders on microarray, profiling panel, artefact control for SMM control protein annotation, biochemical, small-molecule microarray, Alexa647 label, 635/667 nm fluorescence (AID 1118); details: BSA-A647 binding, fluorescence 635 nm, higher = more signal;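 note: score merges 667 nm emission intensity and signal-to-noise per printed compound spot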
Albumin (Bos taurus), sequence (P02769 whole entry, looked up): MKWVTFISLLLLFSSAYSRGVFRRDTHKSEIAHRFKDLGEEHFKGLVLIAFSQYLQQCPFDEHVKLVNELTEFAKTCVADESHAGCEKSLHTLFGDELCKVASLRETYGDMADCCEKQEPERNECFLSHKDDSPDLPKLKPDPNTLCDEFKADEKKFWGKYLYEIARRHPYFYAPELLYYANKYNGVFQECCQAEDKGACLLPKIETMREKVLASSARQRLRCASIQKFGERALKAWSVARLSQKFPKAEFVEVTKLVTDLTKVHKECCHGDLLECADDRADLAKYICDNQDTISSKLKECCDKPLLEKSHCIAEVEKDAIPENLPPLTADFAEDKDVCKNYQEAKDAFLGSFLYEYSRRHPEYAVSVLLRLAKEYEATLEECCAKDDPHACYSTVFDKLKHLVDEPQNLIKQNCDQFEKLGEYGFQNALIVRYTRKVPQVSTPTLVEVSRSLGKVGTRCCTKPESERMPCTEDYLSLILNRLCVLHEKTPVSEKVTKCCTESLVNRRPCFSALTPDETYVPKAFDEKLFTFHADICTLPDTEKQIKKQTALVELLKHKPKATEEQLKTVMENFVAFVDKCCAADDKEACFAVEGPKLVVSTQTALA

[11] = small-molecule microarray binders of probe aXIP, primary screen, biochemical, NeuroSMM set, 635/667 nm fluorescence (AID 1119); details: higher = more signal, called active from +8 up or from −8 down;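 note: probe is the protein aXip251-270 applied at 1 µg/mL to compound-printed slides; binding of probe to printed compounds measured as 667 nm fluorescence plus signal to noise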
[12] = small-molecule binders of probe aNOTCH3, primary screen, biochemical, small-molecule microarray, 635/667 nm fluorescence (AID 1120); details: higher = more signal;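 note: probe is a biotin-tagged antibody raised against NOTCH3 rather than NOTCH3 protein; score merges spot fluorescence near 667 nm with spot signal to noise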
[13] = small-molecule binders of probe aNOTCH2, primary screen, biochemical, small-molecule microarray, 635/667 nm fluorescence (AID 1121); details: higher = more signal;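 note: score merges feature fluorescence read at 667 nm with its signal to noise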
[14] = molecular target: Carbonic anhydrase 2 (Homo sapiens) (UniProt P00918); assay: CAII small-molecule binders, profiling panel, biochemical, small-molecule microarray, Alexa647-labelled CAII (AID 1122); details: CAII-A647 binding fluorescence, higher = more signal
[15] = COS7 lysate on small-molecule microarray, probe aHis, 635 nm (AID 1123); details: COS7 cell lysate, fluorescence, higher = more signal;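 note: z-score combines 667nm fluorescence intensity with signal-to-noise per printed compound spot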
[16] = compound binding in COS7 lysate, probe aLAP1, primary screen, cell lysate, small-molecule microarray (AID 1124); details: probe aLAP1, fluorescence, higher = more signal;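 note: lysate comes from COS7 cells expressing LAP1 and is applied at 0.3 µg/mL; score merges spot fluorescence near 667 nm with signal-to-noise over triplicate slides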
Sam68 (KHDRBS1) = assay: Sam68 small-molecule binders, primary screen, biochemical, small-molecule microarray, 635 nm fluorescence (AID 1125); details: small-molecule microarray binding, higher = more signal;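 note: score merges 667 nm channel intensity with signal to noise over triplicate slides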
[17] = tested on: Chordin-like protein 2 (CHRDL2); assay: CHRDL2 small-molecule binders, primary screen, biochemical, small-molecule microarray, 635 nm fluorescence (AID 1126); details: small-molecule microarray binding, fluorescence 635 nm; higher = more signal;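 note: printed compound slides probed with Chrdl2 protein at 4 µg/mL for 1 h at 4 C; score merges 667 nm emission intensity with signal to noise over three replicate slides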
[18] = molecular target: Concanavalin-A (Canavalia ensiformis) (UniProt P02866); assay: ConA small-molecule binders, primary screen, artefact control for SMM control protein annotation, biochemical, small-molecule microarray, Alexa647 label, 635 nm (AID 1127); details: ConA-A647 binding fluorescence, higher = more signal;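 note: z combines 667 nm emission intensity with signal-to-noise across three replicate slides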
Concanavalin-A (Canavalia ensiformis), sequence (P02866 whole entry, looked up): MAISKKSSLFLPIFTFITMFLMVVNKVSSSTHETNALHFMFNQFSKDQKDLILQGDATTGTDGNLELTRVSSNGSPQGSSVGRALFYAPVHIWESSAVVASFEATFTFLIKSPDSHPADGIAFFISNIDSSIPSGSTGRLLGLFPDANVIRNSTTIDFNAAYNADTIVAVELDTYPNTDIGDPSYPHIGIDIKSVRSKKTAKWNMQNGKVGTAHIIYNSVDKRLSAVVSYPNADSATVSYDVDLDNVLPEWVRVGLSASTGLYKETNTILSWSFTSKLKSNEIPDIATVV

Structure (SMILES)	composite z-score [1]	z-score [2]	composite z-score [3]	composite z-score [4]	composite z-score [5]	composite z-score [6]	composite z-score [7]	composite z-score [8]	composite z-score [9]	composite z-score [10]	composite z-score (Albumin (Bos taurus))	composite Z-score [11]	composite z-score [12]	composite z-score [13]	composite z-score [14]	composite z-score [15]	composite z-score [16]	composite z-score (Sam68 (KHDRBS1))	composite z-score [17]	composite z-score [18]
C[C@]1(C(=O)NC2CC2)c2ccccc2C(=O)N(Cc2ccccc2)[C@H]1c1ccc(CO)cc1	-0.614	-0.582	-1.25	-0.875	-0.629	-0.148	-0.352	0.113	-0.0199	-1.02	-1.91	-0.504 (inactive)	-0.337	-0.105	0.168	-0.163	0.11	-0.958	-0.771	-1.21
COC(=O)[C@@]1(Cc2ccc(OC)cc2)[C@H]2c3cc(C(=O)N4CCCC4)n(Cc4cccc5ccccc45)c3C[C@H]2CN1C(=O)c1ccccc1	0.764	-0.356	-0.58	1.38	0.498	0.0913	0.521	1.95	1.3	0.716	1.02	-0.115 (inactive)	0.137	0.377	0.757	2.55	0.592	0.462	-0.133	0.686
COC(=O)c1c2oc(c1C(=O)OC)C(=O)N(Cc1ccccc1)Cc1cn(nn1)C[C@H](Cc1ccccc1)NC(=O)N[C@H](CO)CC2	0.196	-0.533	0.269	-0.201	-0.464	-0.0194	-0.367	-0.359	0.678	-0.129	0.784	0.535 (inactive)	-0.0918	-0.14	0.778	0.87	0.487	0.636	0.369	0.861
O=C(CS)NCCCCCCNC(=O)[C@H]1C[C@H]2C(=O)N[C@@H](Cc3ccccc3)C(=O)N2[C@H]1c1ccc(O)cc1	1.39	-0.53	0.656	-0.123	-0.426	-0.1	-0.339	-0.493	0.0397	0.329	-0.242	0.578 (inactive)	-0.423	-0.0924	0.557	2.18	0.871	1.18	0.757	1.1
COC(=O)c1nc2oc1CC[C@@H](CO)NC(=O)N(C)Cc1cnnn1C[C@H](Cc1ccccc1)NC2=O	-0.367	-0.421	-1.07	-0.677	-0.319	-0.159	-0.0035	-0.321	0.122	1.25	0.771	0.15 (inactive)	-0.182	-0.167	0.853	0.205	0.321	-0.0671	-0.873	-0.343
NCCCCCCNC(=O)[C@@H]1C[C@@H]2C(=O)N[C@@H](CCCCN)C(=O)N2[C@@H]1c1cccc(OCCO)c1	1.32	-0.661	1.1	1.02	1.2	0.188	1.05	2.03	0.882	0.933	-0.907	2.87 (inactive)	0.645	0.163	0.584	-0.191	0.767	1.2	1.05	0.718
O=C1O[C@H](c2ccccc2)[C@H](c2ccccc2)N2[C@H]1[C@@H](C(=O)NC[C@H](O)c1ccccc1)[C@]1(C(=O)Nc3ccc(C#CCCO)cc31)[C@H]2c1ccc(OCCO)cc1	1.1	-1.32	-0.312	1.1	0.547	-0.0758	0.241	0.509	0.213	1.16	0.834	0.182 (inactive)	0.0311	-0.0666	0.627	1.7	-0.0479	1.29	-0.327	1.08
CC1CC/C=C\[C@H]2OC34C=CCN(C(C)C)C(=O)[C@H]3N(CCCCCCO)C(=O)[C@@H]4C2C(=O)O1 (stereo not given in full)	-1.9	-0.729	-0.83	-0.295	0.571	-0.15	-0.117	0.0595	-0.673	-0.706	-0.0272	-0.416 (inactive)	-0.268	-0.145	0.889	-0.63	-0.0532	-1.83	-0.607	-0.594
CC(C)(C)N1CC=CC23O[C@@H]4C=CCOC(=O)[C@@H]4[C@H]2C(=O)N(CCCCCCO)[C@@H]3C1=O (stereo not given in full)	-1.38	0.397	-0.84	-0.243	-0.123	-0.206	-0.291	-0.357	-0.252	-0.348	0.277	0.395 (inactive)	-0.359	-0.112	0.879	-0.112	0.483	-0.551	-0.677	-0.375
CCOC(=O)C1=CC[C@@H](c2ccc(OCc3ccccc3)c(OC)c2)N(S(=O)(=O)c2ccc(C)cc2)[C@H]1c1ccc(SC)cc1	1.4	-1.75	0.458	1.23	0.298	0.155	0.0659	1.1	0.746	0.573	0.783	0.207 (inactive)	0.386	0.202	0.625	2.53	0.157	1.31	0.525	0.806
C=C(COC)/C(=C/C[C@H](OC(=O)c1ccncc1)c1ccccc1OCCO)c1cnc2ccccc2c1	1.4	-2.29	0.76	-0.158	-0.857	-0.0405	-0.0626	0.0481	0.0493	1.04	0.609	0.431 (inactive)	0.0964	-0.102	0.881	2.07	0.118	1.29	0.951	1.03
COCCOC(=O)N1C(=O)[C@@]2(c3cc(C#CCCO)ccc31)[C@H](C(=O)Nc1nc3ccccc3s1)[C@H]1C(=O)O[C@H](c3ccccc3)[C@H](c3ccccc3)N1[C@@H]2c1ccccc1OCCO	0.792	-1.71	0.674	0.827	-0.112	-0.0025	0.0469	-0.588	0.811	1.45	0.623	0.0088 (inactive)	0.436	0.297	0.542	1.22	0.627	1.29	0.524	1.14
